Consider twelve compounds from ChEMBL document CHEMBL3433997, “St. Jude Leishmania screening dataset” (2016).

Each structure is given as a SMILES string.

Format in all cases: functional
Assay [1] deals with Solute carrier family 2, facilitated glucose transporter member 1 (Homo sapiens) (UniProt P11166). The experiment in a line: ST_JUDE_LEISH: Cytotoxicity at 2uM final concentration against transgenic Leishmania Mexicana promastigotes LmGLUT1 that are glucose transport deficient and complemented with the human glucose transporter GLUT1. Activity is measured by DNA content using SYBR green in vitro.

The target of assay [2] is Hexose transporter 1 (Plasmodium falciparum) (UniProt O97467). The experiment in a line: ST_JUDE_LEISH: Cytotoxicity at 2uM final concentration against transgenic Leishmania Mexicana promastigotes LmPfHT that are glucose transport deficient and complemented with the Plasmodium falciparum hexose transporter. Activity is measured by DNA content using SYBR green in vitro.

Assay [3] has as its target Glucose transporter (Leishmania mexicana) (UniProt O61059). Put plainly: ST_JUDE_LEISH: Cytotoxicity at 2uM final concentration against transgenic Leishmania Mexicana promastigotes LmGT2 that are glucose transport deficient and complemented with the L. Mexicana glucose transporter 2. Activity is measured by DNA content using SYBR green in vitro.

Chain of Solute carrier family 2, facilitated glucose transporter member 1 (Homo sapiens) (P11166 whole entry): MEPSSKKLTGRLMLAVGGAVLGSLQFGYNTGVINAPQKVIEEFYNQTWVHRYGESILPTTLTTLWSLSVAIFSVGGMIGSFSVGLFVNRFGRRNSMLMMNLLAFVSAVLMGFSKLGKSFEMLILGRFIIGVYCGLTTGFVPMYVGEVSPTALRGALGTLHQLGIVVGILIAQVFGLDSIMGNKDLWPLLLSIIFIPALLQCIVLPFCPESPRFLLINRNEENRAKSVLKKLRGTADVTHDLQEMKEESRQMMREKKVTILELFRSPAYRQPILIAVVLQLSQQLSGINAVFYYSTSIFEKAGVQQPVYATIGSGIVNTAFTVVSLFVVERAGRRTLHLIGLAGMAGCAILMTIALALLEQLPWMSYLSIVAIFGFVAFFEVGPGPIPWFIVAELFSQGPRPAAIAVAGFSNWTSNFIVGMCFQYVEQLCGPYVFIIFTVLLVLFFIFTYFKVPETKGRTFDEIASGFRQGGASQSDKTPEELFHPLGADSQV

In general, inhibition refers to the relative decrease from the control value, in per cent. `Oc1ccc(CCNc2nc(NCc3ccccc3-c3ccc(F)cc3)nc(N3CCNCC3)n2)cc1`: the inhibition in assay [1] is -6.17%; in assay [2], 3.48%; in assay [3], 6.39%.

For `Cc1cc(N[C@@H](CC(C)C)C(=O)NCCOc2ccccc2)nc(NCCc2ccc(F)cc2)n1`, the inhibition is 2.19% in assay [1], 2.57% in assay [2] and -0.16% in assay [3].

In the case of `O=C(c1ccc(-c2ccc(-c3nc4cc(C(F)(F)F)ccc4[nH]3)s2)cc1)N1CCCCC1CN1CCC(O)C1` (stereo unspecified), the inhibition in assay [1] is 7.23%; in assay [2], 5.1%; in assay [3], 2.98%.

As for `O=C(NCCCCCN1CCC(c2c[nH]c3ccccc23)CC1)Nc1ccc(Br)cc1`, the inhibition in assay [1] is -0.87%; in assay [2], -1.37%; in assay [3], -0.48%.

For `NC(=O)c1ccccc1OCC(=O)Nc1cccc(-c2cccc(-c3nc4ccccc4[nH]3)c2)c1`, the values for the inhibition in assay [1], in assay [2] and in assay [3] were 0.34%, 1.07% and -4.32%, respectively.

As to `CN1Cc2cc(NC(=O)/C=C/c3ccccc3Cl)ccc2C(C)(C)C1`, the inhibition in assay [1] was determined as 10.7%; in assay [2], 8.21%; in assay [3], 6.98%.

Consider `Cc1cccc2nc(-c3cccc(-c4ccc(NC(=O)c5c[nH]cn5)cc4)c3)[nH]c12`, for which the inhibition in assay [1] was -0.79%; in assay [2], -0.73%; in assay [3], -1.26%.

For `CCN1CCN(CCCNc2c3ccc(Cl)cc3nc3ccc(OC)cc23)CC1`, the inhibition in assay [1] was 9.58%; in assay [2] it was 9.46%; in assay [3] it was 8.38%.

On to `CS(=O)(=O)Nc1cccc(-c2cnc3[nH]cc(-c4ccc(CN)cc4)c3c2)c1`, for which the inhibition in assay [1] came out at 4.62%; in assay [2], 4.04%; in assay [3], 3.33%.

For the compound `CCCc1cc(N2CCC(c3ccccc3)(N3CCCCC3)CC2)nc(Nc2ccc(OC)cc2)n1`, the inhibition in assay [1] was 15.7%; in assay [2] it was 16.5%; in assay [3] it was 6.08%.

Consider `Cc1nc(C)c(CC(=O)Nc2ccc(-c3cccc(-c4nc5cc(C(F)(F)F)ccc5[nH]4)c3)cc2)s1`, for which the inhibition in assay [1] was 13%; in assay [2], 10.6%; in assay [3] it was 8.58%.

For `c1ccc(CCNCc2ccc(-c3ccc(CNC4CCN(Cc5ccccc5)CC4)cc3)nc2)cc1`, the figures for the inhibition in assay [1], in assay [2] and in assay [3] were 5.76%, 11.9% and 4.15%, respectively.
